Bioassay records (PubChem)
Rows were chosen to be rich in hits. Some 0.87% of all compounds tested hit in one or more screens of this group.
TLR4-MyD88 BLA = blocks binding of human TLR4 to MyD88. HeLa CL3-4 TLR4/MyD88 BLA complementation, FRET ratio. inhibition, % at 8.4 µM. 200,000 compounds, 0.18% hits; in the data active = inhibition above about 25%;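 also: 0% = vehicle and 100% = reference inhibitor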
NOD2 RIPK2 PPI = NOD2-RIPK2 protein interaction inhibition | CHO BLA complementation NOD2-RIPK2, CCF4 ratio | inhibition, % at 4.98 µM | 360,000 compounds, 0.38% hits | AID 624267; in the data active = inhibition above about 21%;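 also: 0% = vehicle only and 100% = reference blocker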
Target sequence (O43353 whole entry, looked up): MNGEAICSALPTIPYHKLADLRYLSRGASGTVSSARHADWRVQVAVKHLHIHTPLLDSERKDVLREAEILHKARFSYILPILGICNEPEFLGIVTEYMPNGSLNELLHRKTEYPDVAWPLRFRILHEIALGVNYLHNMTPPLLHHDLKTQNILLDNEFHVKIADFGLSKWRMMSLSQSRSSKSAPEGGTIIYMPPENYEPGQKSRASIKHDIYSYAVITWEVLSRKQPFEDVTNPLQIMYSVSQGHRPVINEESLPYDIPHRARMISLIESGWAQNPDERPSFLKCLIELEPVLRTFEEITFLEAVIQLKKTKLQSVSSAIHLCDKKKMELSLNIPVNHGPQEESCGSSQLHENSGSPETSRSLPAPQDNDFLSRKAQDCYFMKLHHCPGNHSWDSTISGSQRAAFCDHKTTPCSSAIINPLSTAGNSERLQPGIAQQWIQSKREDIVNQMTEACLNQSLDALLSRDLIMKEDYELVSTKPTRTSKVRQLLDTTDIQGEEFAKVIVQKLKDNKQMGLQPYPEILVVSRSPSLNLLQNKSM
IDE cell activ = boosts human insulin-degrading enzyme activity in HEK cells. FAbeta-B cleavage, fluorescence polarization; 0% vehicle, 100% cell-free pure enzyme wells. activation, % at 5.96 µM. 340,000 compounds, 0.073% hits;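 active = activation above the mean of all tested compounds plus 3 SD, set per screening campaign, cut at about 17% in these data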
TLR9-MyD88 inh = blocks human TLR9 binding to MyD88 | inhibition, % at 4.98 µM | Q9NR96+Q99836 | 340,000 compounds, 0.21% hits | CHO BLA complementation TLR9-MyD88, CCF4 FRET ratio;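 active = inhibition above the mean over all tested compounds plus 3 SD, cut at about 21% in these data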;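 also: 0% = DMSO only wells and 100% = clavulanate BLA inhibitor control wells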
IDE inh = cellular human IDE inhibition; HEK cells, FAbetaB cleavage, fluorescence polarization; inhibition, % at 5.59 µM; AID 434962; 320,000 compounds, 0.41% hits; P14735;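 active = percent inhibition above the average of all tested compounds plus 3 SD, set per screening campaign, cut at about 16% in these data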;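 also: IDE supplied by intact live HEK cells; FP after avidin binding of uncleaved biotin substrate so inhibition keeps polarization high; 0% = DMSO wells and 100% = 60 µM reference IDE inhibitor Ii1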
NOD2 RIPK2 conf = confirmation of human NOD2-RIPK2 interaction inhibitors; shares compounds with NOD2 RIPK2 PPI; CHO cells, NOD2-RIPK2 BLA complementation, CCF4 FRET; inhibition, % at 4.98 µM; 1,200 compounds, 70% hits; AID 624370;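 active = mean inhibition across replicates above a set limit taken from the earlier primary screen, cut at about 21% in these data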;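 also: 0% = DMSO-only wells and the high end = clavulanate BLA-blocked wells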
BLA counter = counter-screen for NOD2-RIPK2 interaction inhibitors: BLA reporter. 1,200 compounds, 57% hits. shares compounds with NOD2 RIPK2 PPI. inhibition, % at 4.98 µM. CHO BLA reporter, CCF4 FRET ratio, counterscreen;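 active = mean inhibition above the low-control mean inhibition plus three low-control SD, cut at about 11% in these data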;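 also: 0% = DMSO only wells and 100% = clavulanate high control wells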
* = called active by the depositor; · = no result shown.

SMILES | TLR4-MyD88 BLA | NOD2 RIPK2 PPI | IDE cell activ | TLR9-MyD88 inh | IDE inh | NOD2 RIPK2 conf | BLA counter
CCCCn1c(N)c(N(CCOC)C(=O)COC(=O)COc2ccccc2C#N)c(=O)[nH]c1=O | · | -2 | 1 | 1 | -2 | · | ·
CC1CCCCN1C(=O)CSc1nnc(-c2cccnc2)o1 (configuration not stated) | · | -4 | 6 | 4 | 5 | · | ·
CCOC(=O)N1CCN(C(=O)C2CCN(C(=O)c3ccccc3C)CC2)CC1 | · | 22* | -34 | 14 | · | 71* | 18*
CCOc1ccc(/C=C(\C#N)C(=O)c2c(C)[nH]c3ccccc23)cc1OC | -17 | 22* | -2 | -8 | 5 | 2 | -6
CCOc1ccc(S(=O)(=O)N2CCOCC2)c2ccccc12 | · | 2 | 4 | -1 | 7 | · | ·
Cc1ccc(C2C=C(c3ccccc3)Nc3nc(N4C(=O)CCC4=O)nn32)cc1 (configuration not stated) | 23 | 45* | · | · | · | 33* | 35*
CCN(CC)C(=O)c1sc2nc(-c3cccs3)cc(-c3ccc(Cl)cc3)c2c1N | 7 | -9 | -4 | 18 | 1 | · | ·
O=C(Nc1cc(Br)ccc1O)C1CC(c2c(F)cccc2Cl)=NO1 (configuration not stated) | · | 22* | 2 | 2 | 5 | 0 | -3
O=C(c1cccc(-c2nnc(-c3ccccc3)o2)c1)N1CCCCCC1 | 24 | -12 | 0 | -4 | 2 | · | ·
COc1ccc(/C=N\NC(=O)c2ccccc2F)cc1COc1ccc(F)cc1F | · | 9 | -2 | 9 | -5 | · | ·
C(=Cc1c[nH]c2ccccc12)c1ccc2ccccc2n1 | · | 29* | -7 | 11 | · | 33* | 47*
CC[C@H]1CN2CCc3cc(OC)c(OC)cc3C2C[C@@H]1C[C@H]1NCCc2cc(OC)c(OC)cc21 (some centres not stated) | · | 23* | 2 | 3 | 6 | 27* | -8
COc1ccc(-n2sc3ccccc3c2=O)cc1 | · | 26* | · | 0 | · | 44* | 7
O=S(=O)(Nc1ccc(C(O)(C(F)(F)F)C(F)(F)F)cc1)c1ccc(Cl)c2nonc12 | · | 29* | · | · | · | 32* | 4
Cc1ccc(SC(C)C(=O)Nc2ccccc2-c2ccccc2)cc1 (configuration not stated) | -10 | 43* | -4 | -6 | -2 | 3 | -3
COc1ccc2[nH]cc(/C=C/C(=O)c3ccccc3)c2c1 | · | 27* | -8 | 12 | 0 | 21* | 32*
CNC(=O)c1c(NC(=O)c2ccc(S(=O)(=O)N3CC(C)OC(C)C3)cc2)sc2c1CCN(C(C)C)C2 (configuration not stated) | · | -2 | 0 | -1 | -5 | · | ·
O=[N+]([O-])c1ccc(-c2nnc(CNC3CCCC3)o2)cc1 | -16 | 9 | 3 | 5 | -1 | · | ·
Cc1cc(NC(=O)CSc2nc3cc(C(=O)NCCCOC(C)C)ccc3c(=O)n2Cc2ccco2)no1 | 2 | 30* | -3 | -5 | -1 | -4 | -1
C#CCOCCOCCOCCNc1nc(N2CCN(C(=O)CCCCCCCCCCNC(=O)[C@@H](CCSC)n3cc(CCO)nn3)CC2)nc(N2CCN(C(=O)CCCCCCCCCCNC(=O)[C@H](CCC(=O)O)n3cc(CCCCCN)nn3)CC2)n1 | · | -1 | 4 | -7 | 9 | · | ·
Cc1nn(-c2ccccc2)c2c1P(=O)(O)/C(=C1\N(C)c3ccccc3C1(C)C)C=N2 | 17 | 24* | 3 | 8 | 9 | 16 | 19*
Cc1cc(N2CCN(C)CC2)ccc1NC(=O)c1c2c(nc3ccccc13)CCN(Cc1ccccc1)C2 | -16 | 34* | 12 | -59 | -6 | 47* | 9
O=C(COC(=O)Cc1ccc(F)cc1)NC(=O)c1ccccc1 | · | -9 | -3 | -4 | 4 | · | ·
CCOc1ccc(Cl)cc1S(=O)(=O)N1CCC(C(=O)NCc2cccnc2)CC1 | · | -6 | -1 | 5 | -3 | · | ·
CCOC(=O)/C=C/S(=O)(=O)c1ccc(NC(C)=O)cc1 | 11 | 22* | 2 | 23* | -4 | 54* | 21*
SMILES | TLR4-MyD88 BLA | NOD2 RIPK2 PPI | IDE cell activ | TLR9-MyD88 inh | IDE inh | NOD2 RIPK2 conf | BLA counter
COc1ccc(/C=C2\CCCc3c2nc2ccccc2c3C(=O)O)cc1OC | · | · | · | · | -9 | · | ·
NS(=O)(=O)c1ccc(NS(=O)(=O)c2ccc(NC(=O)c3ccc(-c4ccccc4)cc3)cc2)cc1 | -7 | 24* | -23 | 3 | 36* | 23* | 28*
CCOC(=O)c1cc(S(=O)(=O)NC2CCC(C)CC2)cn1C (configuration not stated) | · | -4 | 7 | 2 | -3 | · | ·
O=C1OCCN1C(=O)[C@H]1[C@H](c2ccc(Cl)cc2)C(c2ccccc2)=NN1c1ccccc1 | · | 2 | 7 | -3 | · | · | ·
Cc1ncsc1C(=O)N1N=C2/C(=C/c3ccccc3)CCCC2C1c1ccccc1 (configuration not stated) | -10 | 3 | 2 | -5 | 5 | · | ·
O=C(NCc1ccccc1)C(c1ccccc1F)n1c(=O)c(-c2cc3ccccc3[nH]2)nc2ccccc21 (configuration not stated) | · | 53* | · | · | · | 48* | 70*
O=c1ccc2ccccc2c2ccccc12 | · | 43* | · | · | · | 41* | -3
COc1ccc(N2CCN(C(=O)c3ccc4c(c3)CCN4S(C)(=O)=O)CC2)cc1 | · | 2 | · | -6 | · | · | ·
O=c1c(O)c(-c2ccc(O)c(O)c2)oc2cc(O)ccc12 | · | 25* | -2 | 20 | · | 29* | 28*
CN(C)c1ccc(C=Cc2ccnc3ccccc23)cc1N | · | 33* | · | · | · | 32* | 33*
CN(C)CC(C(=O)c1ccccc1)c1ccccc1 (configuration not stated) | 23 | 23* | 1 | -3 | 0 | 13 | -2
CCCCNc1c(-c2ccc(OC)c(Sc3ccc(OC)cc3)c2)nc2cnccn12 | · | 28* | 0 | 19 | 0 | 33* | 37*
O=C(O)CSc1nnc(CNc2cccc(C(F)(F)F)c2)n1Cc1ccco1 | 6 | -7 | 1 | -1 | 8 | · | ·
Cc1ccccc1CC(=O)N1CCN(S(=O)(=O)c2cccs2)CC1 | · | 4 | -5 | -8 | 3 | · | ·
Cc1cc(C)nc(SCc2ccc(C(=O)NNC(=O)Nc3cccc(Cl)c3)cc2)n1 | 6 | -9 | 2 | 3 | 8 | · | ·
